Source: PubChem
Pf Dd2 inh: qHTS Primary assay for Inhibitors of Plasmodium falciparum Dd2 growth in vitro; hit rate 4.3% among 120,000; Potency, µM (doses to about 28.9 µM), without a hit: top-dose activity, negative = inhibition, usual class: inhibitors; P. falciparum Dd2 growth, SYBR Green, 72 h; active means well fitted inhibition curve with a large enough effect;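 further: plate controls were DMSO vehicle for no effect and reference drug for full effect; nearly all actives have a fitted effect of over 65% in size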
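Readout: SYBR Green fluorescence, 485 nm excitation, 535 nm emission, after ~16 h lysis at 37C. Before that, Dd2-infected red cells (2.5% hematocrit) grew 72 h with compound, 29 uM top final concentration.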
An asterisk follows results filed as active; i = inactive; [ ] = another dose, or the depositor's remark. Shown is part of a subset that was picked to be rich in hits. Potency means the concentration at half of the fitted maximal effect.

SMILES	Pf Dd2 inh
CCN(CC)C(=O)CCc1ccc2c(c1)CN(C(=O)NC(C)C)CCO2	-5%
O=C(C1CCCCC1)N1CCCC2(CC(c3cccnc3)=NO2)C1 (stereo not drawn)	15%
Cc1oc2c(c1C(=O)N1CCN(c3ccccc3)CC1)CN(Cc1ccc(F)cc1)CC2	11µM*
O=C1NCC(c2ccc(Cl)cc2)Cc2[nH]c(-c3ccc(O)cc3)nc21 (stereo not drawn)	-25%
CN1CCC(N[C@@H]2CO[C@H](CNC(=O)c3cccs3)[C@H]2O)CC1	4%[44.1 µM]
COc1ccc(-c2noc(-c3nc(C(C)C)no3)n2)cc1	9%
Cc1c[nH]c(C(=O)N2CCCC(CCc3cccc(C(F)(F)F)c3)C2)c1 (stereo not drawn)	-22%
O=C(NCc1ccc2c(c1)OCO2)c1nc(-c2cc(Cl)cc(Cl)c2)c2ccccn12	-26%
COCc1noc([C@@H]2CC(F)(F)CN2S(=O)(=O)c2ccccc2)n1	-7%
CN1C(=O)[C@H]2CN(Cc3ccc(F)c(Cl)c3)C[C@H]2C1=O	46%
CCN1C(=O)c2ccccc2S(=O)c2ccc(C(=O)NCc3ccc(C)cc3)cc21 (stereo not drawn)	-24%
CC(C)Cc1cnc(C2CCCN(C(=O)OC(C)(C)C)C2)[nH]1 (stereo not drawn)	7.1µM*
CCc1ccccc1NC(=O)N1CCc2c([nH]c3ccccc23)C1c1ccc(C)cc1 (stereo not drawn)	-20%
C[C@@H](NC(=O)Cc1ccccc1)c1onc(-c2ccc(Cl)cc2)c1C(=O)O	-8%[44.1 µM]
CC1CCCN(CCCNC(=O)c2cc3c(Cl)nc4ccccc4c3s2)C1 (stereo not drawn)	4.5µM*
CC(C)OCCCNC(=O)C1Cn2cccc2C(=O)N1Cc1ccccc1 (stereo not drawn)	9%
O=C(c1nc(-c2ccc(Cl)nc2)c2cnccn12)N1CCCC1	9%
CN1CCCN(S(=O)(=O)c2cccc(Cl)c2)c2ccccc21	11µM*
CC(=O)NC1(C)CCCN(Cc2cccc(-c3ccccc3)c2)C1 (stereo not drawn)	8.9µM*
COc1ccc(C(=O)NC2CCN(c3ccc(=O)n(C)n3)CC2)c(OC)n1	-23%
Cc1n[nH]c(C)c1CCC(=O)Nc1ccc2c(c1)C(=O)N1CCC[C@H]1C(=O)N2	3%
COC(=O)[C@H]1CN(C(=O)NC(C)C)CCN1S(C)(=O)=O	-18%[44.1 µM]
C[S+](=O)([O-])N1Cc2ccccc2CC2(CCCCN2Cc2ccccc2)C1 (stereo not drawn)	-27%
CN(C)C[C@@H]1CN(Cc2ccccc2)C[C@H]1NC(=O)c1cnn(C)c1	0%
O=C(Nc1cccc(C(F)(F)F)c1)c1nc2c(o1)CCN(Cc1ccccc1F)CC2	i
SMILES	Pf Dd2 inh
CN1c2cc(C(=O)Nc3ccccc3)ccc2C(=O)N2CCCCC21 (stereo not drawn)	i
COc1cccc(CN(Cc2cccnc2)C(=O)C2CNCCO2)c1OC (stereo not drawn)	-17%
Cc1ccc(-n2c(-c3ccco3)nc3c(cnn3-c3ccccc3C)c2=O)cc1	i
C[C@@H](NS(=O)(=O)c1ccccc1)c1onc(-c2ccc(Cl)cc2)c1C(=O)O	5%[44.1 µM]
O=C(Nc1ccc(F)cc1)c1ccc2c(c1)OCCN(CCC(F)(F)F)C2	i
Cc1cccc(C2CCCN(C(=O)c3cn(CCc4ccccc4)nn3)C2)c1 (stereo not drawn)	i
CN1CC2(CCCN(Cc3cc(F)ccc3-n3cccn3)C2)OC1=O (stereo not drawn)	-7%
C#CCNC(=O)c1nc(-c2cccnc2)c2cnccn12	i
O=C1Nc2ccccc2CN(CC2CCOCC2)C12CCNCC2	13%
Cn1nccc1C(=O)N1[C@@H]2CC[C@H]1CC(NC(=O)c1ccc(F)cc1)C2 (stereo partly drawn)	-20%
CCN(C)c1ccnc(N2CC[C@@H]3C[C@H](N4CCOCC4)CC[C@@]3(COC)C2)n1	8.9µM*
COc1cc(Nc2nc(SCc3cccc(Cl)c3)nc3ccccc23)cc(OC)c1	10µM*
C=CCNC(=O)CCc1c(C)nn(-c2ccc(F)cc2)c1Oc1ccccc1	7.9µM*
COc1ccc(Cn2cc(C(=O)c3ccc(OC)cc3)c(=O)c3cc4c(cc32)OCCO4)cc1	8.9µM*
Cc1cccc(C(=O)N2CCCC(n3cc(-c4nc(C)no4)nn3)C2)c1 (stereo not drawn)	i
COc1cccc(-c2ccc(NC(=O)C3CCCN3C(=O)Cn3cccn3)cc2)c1 (stereo not drawn)	-10%
Cc1cccc(C(=O)N2CCCC(c3noc(COc4ccccc4)n3)C2)c1 (stereo not drawn)	2%
CC(C)NC(=O)C(C)[C@@H]1CC[C@@]2(C)CC[C@H](NC(=O)CC(C)(C)C)[C@@H](C)[C@@H]2[C@H]1O (stereo partly drawn)	6.3µM*
CCCNC(=O)CC1CCCN(c2cn[nH]c(=O)c2)C1 (stereo not drawn)	48%
C#CCOc1cccc(CN2CCN3C(=O)CN(C)C(=O)C3C2)c1 (stereo not drawn)	-9%
CCS(=O)(=O)Nc1ccc(C(=O)N2Cc3nnc(C)n3C(C)C2)cc1 (stereo not drawn)	-2%
COc1ccc(-c2oc3ncn4nc(COc5c(C)cccc5C)nc4c3c2-c2ccc(OC)cc2)cc1	11µM*
COc1cc(OC)c(NC(=O)COc2ccccc2-c2nnc(-c3ccccc3)o2)cc1Cl	12%
c1cncc(-c2nnc([C@H]3CCN(Cc4c[nH]c5ccccc45)C3)o2)c1	i
COc1ccccc1N1CCN(C(=O)Nc2cn(CC(C)C)c(=O)c3ccccc23)CC1	45%[5.79 µM]
SMILES	Pf Dd2 inh
Cn1ncc2c(C(=O)NCCc3ccc(Cl)cc3)cc(-c3ccc([S+](C)(=O)[O-])cc3)nc21	-19%
Cc1noc([C@H]2CCN(C(=O)Nc3ccccc3F)C[C@H]2NC(=O)C2CC2)n1	i[5.79 µM]
Cc1cnc(-c2ccccc2)n1CCN	i
COc1nc2c(cc1CNC(=O)CSC)C(=O)N(CCc1ccccn1)C2	-5%
O=C(NCc1cccs1)c1cc2n(n1)CC(c1ccc3c(c1)OCO3)OC2 (stereo not drawn)	i
CCN1CCN(c2cc(C)c3cc(NC(=O)c4cccc(Cl)c4)ccc3n2)CC1	1.6µM*
Cn1ccc2c(C(=O)NCCC(N)=O)nc(-c3ccccc3)cc21	6%[44.1 µM]
CC(=O)N1CCC2(CC1)CN(C(=O)c1ccc3[nH]ccc3c1)Cc1ccccc1O2	10µM*
COc1ccc(C(=O)Nc2nc3n(n2)C(c2ccc(F)cc2)C=C(c2ccc(Cl)cc2)N3)cc1 (stereo not drawn)	5µM*
Cc1ccc(OCc2nc(C3CN(C(=O)c4cc(C)nn4C)C3)no2)cc1	20%
COCCOC1CCOC2(CCN(C(=O)CCn3nc(C)cc3C)CC2)C1 (stereo not drawn)	-10%
C1CCC(c2nc(CCOCC3CCOCC3)no2)NC1 (stereo not drawn)	i
CCNC(=O)Nc1ccc([C@@H](O)[C@H]2COCC(=O)N2CCOCC)cc1	34%[44.1 µM]
CCc1ccc(NC(=O)CSc2nc(-c3ccccc3)c(C#N)c(=O)[nH]2)cc1	14%
Cc1ccc(C(=O)N2C(C(=O)NCC3CCCO3)COC23CCN(C(=O)CC(C)(C)C)CC3)cc1 (stereo not drawn)	-11%
Cc1cc(-n2nnnc2N2CCN(C(=O)Nc3ccc(C)c(F)c3)CC2)ccc1F	5µM*
